This is an account of results in PubChem BioAssay (EPA / NIEHS).

Where “and” joins values, the source holds several entries; their conditions need not be identical. Identical values can stand only once. Inconclusive results are not listed. Calls of active or inactive are those of the source. How the source made its calls, unless noted: active means hit-call score of the fitted dose curve at least 0.9, where 1 is the maximum; inactive means score below 0.9.

Read-out in test [1]: Monocyte Chemoattractant Protein-1 (MCP1), CCL2 (gene 6347)
Briefly: BSK_SAg_MCP1: BioMAP Diversity Plus: SAg Assay for Monocyte Chemoattractant Protein-1 (MCP1) Biomarker Activity (AID 2283090). To be noted: primary human HUVEC with PBMC; actives raise or lower the signal. Put shortly:
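Values derive from bidirectional fitting of ELISA-measured MCP1 against DMSO controls. Readings were taken 24 h after dosing human vascular endothelial cells co-cultured with peripheral blood mononuclear cells under superantigen stimulation.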

Read-out in test [2]: E-selectin (Homo sapiens) (UniProt P16581)
Briefly: BSK_SAg_Eselectin: BioMAP Diversity Plus: SAg Assay for Eselectin Biomarker Activity (AID 2283091). To be noted: primary human HUVEC with PBMC; actives raise or lower the signal. Summed up:
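Co-culture: HUVEC + PBMC. Dose compound; 24 h. ELISA for E-selectin. Bidirectional fit vs DMSO.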

Read-out in test [3]: Monokine induced gamma interferon (MIG), CXCL9 (gene 4283)
Briefly: BSK_SAg_MIG: BioMAP Diversity Plus: SAg Assay for Monokine induced gamma interferon (MIG) Biomarker Activity (AID 2283092). The settings on record: primary human HUVEC with PBMC; actives raise or lower the signal. Summed up: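 Measures CXCL9 protein by ELISA in a human vascular primary-cell co-culture (umbilical vein endothelium with PBMC) 24 h after chemical addition. Activity is scored up or down from the DMSO control.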

Test [4] in a line: BSK_SAg_PBMCCytotoxicity: PBMC Cytotoxicity Assessment in the BioMAP Diversity Plus: SAg Assay (AID 2283093).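 Further: PBMC viability measured as Alamar Blue reduction fluorescence at 546/580 nm; fitted both ways against DMSO so a hit may be loss or gain of signal.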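 On AC50: PBMC superantigen activated with SEB plus TSST-1 one hour after compound addition.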 The settings on record: primary human HUVEC with PBMC. Put shortly:
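Alamar Blue reduction (6 h, ex/em 546/580 nm) read after 90 h culture of PBMC pre-dosed 1 h then stimulated with SEB plus TSST-1, 20 ng/mL each. Gain or loss of signal fitted relative to DMSO.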

Read-out in test [5]: Interleukin-8 (IL8), CXCL8 (gene 3576)
Briefly: BSK_SAg_IL8: BioMAP Diversity Plus: SAg Assay for Interleukin-8 (IL8) Biomarker Activity (AID 2283094). To be noted: primary human HUVEC with PBMC; actives raise or lower the signal. Summed up:
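Chemicals were dosed onto a human endothelial–PBMC co-culture, and IL-8 was quantified by ELISA after 24 h. Both increases and decreases were fitted relative to DMSO.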

Test [6] is described as follows: BSK_SAg_Proliferation: Cell Proliferation Assessment in the BioMAP Diversity Plus: SAg Assay (AID 2283095).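 Further: relative cell number as total protein by SRB absorbance in sub-confluent culture.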 To be noted: primary human HUVEC with PBMC. Summed up: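 Absorbance of sulforhodamine B at 560 nm reports total protein in a human vascular endothelial/PBMC co-culture after 96 h chemical exposure. Gain or loss of signal is fitted in both directions against DMSO.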

The target in test [7] is human CYP19A1, CYP19A1 (gene 1588) (UniProt P11511). Briefly: NVS_ADME_hCYP19A1: NovaScreen (NVS) CYP450-related Enzyme Activity (ADME) Assay for human CYP19A1 (AID 2283098; active means hit-call score of the fitted dose curve at least 0.9, where 1 is the maximum;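 on AC50: potency for inhibitors seen as loss of fluorescent enzyme signal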). Put shortly:
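Primary testing was in duplicate at a single 10 uM concentration, with actives followed up in concentration-response series. Fluorescence read-out of recombinant enzyme activity at 0.5 h, cell-free. Acetonitrile was the negative-control baseline.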

Test [8] has as its target human CYP2B6, CYP2B6 (gene 1555) (UniProt P20813). Briefly: NVS_ADME_hCYP2B6: NovaScreen (NVS) CYP450-related Enzyme Activity (ADME) Assay for human CYP2B6 (AID 2283101; active means hit-call score of the fitted dose curve at least 0.9, where 1 is the maximum). Put shortly: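 Recombinant protein, specific fluorescent substrate, read at 1 h post-dosing. Primary: single 10 uM, duplicate; follow-up: concentration series. Activity = signal loss vs acetonitrile baseline, with positive and negative controls on every plate.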

The target in test [9] is Cytochrome P450 3A4 (Homo sapiens) (UniProt P08684). Briefly: NVS_ADME_hCYP3A4: NovaScreen (NVS) CYP450-related Enzyme Activity (ADME) Assay for human CYP3A4 (AID 2283110; active means hit-call score of the fitted dose curve at least 0.9, where 1 is the maximum). Put shortly: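 Compounds screened in duplicate at 10 uM, with follow-up concentration-response for actives, against insect-cell-expressed recombinant enzyme. Activity read by fluorescence 0.33 h after dosing; loss of signal versus acetonitrile control indicates inhibition.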
Chain of Cytochrome P450 3A4 (Homo sapiens) (P08684 whole entry, looked up): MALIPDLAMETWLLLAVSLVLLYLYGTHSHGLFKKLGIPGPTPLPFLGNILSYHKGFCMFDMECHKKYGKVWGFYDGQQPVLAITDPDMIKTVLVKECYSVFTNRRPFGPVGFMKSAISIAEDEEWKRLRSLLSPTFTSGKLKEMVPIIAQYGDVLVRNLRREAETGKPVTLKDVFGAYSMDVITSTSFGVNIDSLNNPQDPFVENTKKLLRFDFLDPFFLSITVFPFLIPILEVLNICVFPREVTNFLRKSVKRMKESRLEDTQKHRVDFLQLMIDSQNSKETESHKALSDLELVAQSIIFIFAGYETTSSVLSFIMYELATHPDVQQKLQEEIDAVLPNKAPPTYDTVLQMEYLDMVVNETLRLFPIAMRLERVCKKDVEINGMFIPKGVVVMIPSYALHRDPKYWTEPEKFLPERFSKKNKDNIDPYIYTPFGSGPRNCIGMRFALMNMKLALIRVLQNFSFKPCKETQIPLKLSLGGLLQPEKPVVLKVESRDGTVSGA

The target in test [10] is human CYP1A2, CYP1A2 (gene 1544) (UniProt P05177). Briefly: NVS_ADME_hCYP1A2: NovaScreen (NVS) CYP450-related Enzyme Activity (ADME) Assay for human CYP1A2 (AID 2283102; active means hit-call score of the fitted dose curve at least 0.9, where 1 is the maximum). Summed up:
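rec. hCYP1A2 (insect cells), cell-free; fluorogenic substrate; 0.5 h; FI read. Baseline = acetonitrile; signal loss = inhibition. 10 uM duplicate primary → conc. series for actives.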

In test [11] the target is Cytochrome P450 2C19 (Homo sapiens) (UniProt P33261). Briefly: NVS_ADME_hCYP2C19: NovaScreen (NVS) CYP450-related Enzyme Activity (ADME) Assay for human CYP2C19 (AID 2283113; active means hit-call score of the fitted dose curve at least 0.9, where 1 is the maximum;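 further: potency for inhibition seen as loss of fluorescent signal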). Summed up:
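Fluorescence intensity was measured 1 hour after chemicals were added to insect-cell-derived recombinant CYP2C19 with fluorogenic substrate. Decreased signal versus acetonitrile control was taken as reduced enzyme activity; initial testing used 10 uM in duplicate.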

The target of test [12] is rat CYP2A1, Cyp2a1 (gene 24894) (UniProt P11711). Briefly: NVS_ADME_rCYP2A1: NovaScreen (NVS) CYP450-related Enzyme Activity (ADME) Assay for rat CYP2A1 (AID 2283114). Put shortly: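 Cell-free fluorescence enzyme-activity read on recombinant rat CYP2A1, taken 0.75 h post-dosing. Compounds were screened in duplicate at 10 uM, then hits tested in concentration series (max 20 uM); inhibition scored relative to acetonitrile baseline.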
Chain of rat CYP2A1, Cyp2a1 (gene 24894) (P11711 whole entry, looked up): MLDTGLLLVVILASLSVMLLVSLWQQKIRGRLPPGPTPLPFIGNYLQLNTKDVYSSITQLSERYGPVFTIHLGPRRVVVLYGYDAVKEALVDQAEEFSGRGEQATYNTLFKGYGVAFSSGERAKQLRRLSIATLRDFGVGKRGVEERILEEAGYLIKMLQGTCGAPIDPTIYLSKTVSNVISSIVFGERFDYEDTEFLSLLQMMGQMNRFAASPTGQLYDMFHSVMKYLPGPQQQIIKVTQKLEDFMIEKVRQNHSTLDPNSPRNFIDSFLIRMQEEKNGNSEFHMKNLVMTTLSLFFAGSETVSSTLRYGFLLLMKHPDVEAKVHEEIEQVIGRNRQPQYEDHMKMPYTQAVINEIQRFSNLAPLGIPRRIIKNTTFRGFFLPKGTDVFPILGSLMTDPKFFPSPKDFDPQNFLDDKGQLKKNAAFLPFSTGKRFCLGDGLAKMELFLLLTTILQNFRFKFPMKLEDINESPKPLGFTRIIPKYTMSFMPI

Test [13] concerns the target rat CYP2A2, Cyp2a2 (gene 24895) (UniProt P15149). Briefly: NVS_ADME_rCYP2A2: NovaScreen (NVS) CYP450-related Enzyme Activity (ADME) Assay for rat CYP2A2 (AID 2283116; active means hit-call score of the fitted dose curve at least 0.9, where 1 is the maximum). Summed up:
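Compounds first tested in duplicate at 10 uM, then in singleton concentration series up to 20 uM when over threshold. Activity of the recombinant enzyme read by fluorescence at 0.2 h, normalised to acetonitrile vehicle.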

The target of test [14] is rat CYP2C13, Cyp2c13 (gene 171521) (UniProt P20814). Briefly: NVS_ADME_rCYP2C13: NovaScreen (NVS) CYP450-related Enzyme Activity (ADME) Assay for rat CYP2C13 (AID 2283121; active means hit-call score of the fitted dose curve at least 0.9, where 1 is the maximum). Put shortly: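 Inhibition is read as decreased fluorescent product formation, referenced to acetonitrile vehicle. Cell-free recombinant rat Cyp2c13 reaction ran 0.75 hour; compounds first at 10 uM in duplicate, then concentration series for actives.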
Chain of rat CYP2C13, Cyp2c13 (gene 171521) (P20814 whole entry, looked up): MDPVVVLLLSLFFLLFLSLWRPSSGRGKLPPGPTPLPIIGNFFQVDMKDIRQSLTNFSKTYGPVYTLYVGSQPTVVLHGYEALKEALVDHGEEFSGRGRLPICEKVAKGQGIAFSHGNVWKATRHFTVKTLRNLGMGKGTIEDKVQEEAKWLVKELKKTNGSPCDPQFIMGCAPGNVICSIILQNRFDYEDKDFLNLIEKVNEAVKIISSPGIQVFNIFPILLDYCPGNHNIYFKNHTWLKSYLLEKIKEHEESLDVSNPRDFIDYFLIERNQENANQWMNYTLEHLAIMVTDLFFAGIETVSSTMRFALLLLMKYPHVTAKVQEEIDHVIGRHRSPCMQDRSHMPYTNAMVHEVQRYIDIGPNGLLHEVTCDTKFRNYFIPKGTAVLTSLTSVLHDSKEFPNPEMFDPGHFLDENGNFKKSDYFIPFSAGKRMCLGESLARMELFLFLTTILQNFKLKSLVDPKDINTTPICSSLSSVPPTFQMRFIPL

Test [15] has as its target human CYP2D6, CYP2D6 (gene 1565) (UniProt P10635). Briefly: NVS_ADME_hCYP2D6: NovaScreen (NVS) CYP450-related Enzyme Activity (ADME) Assay for human CYP2D6 (AID 2283107; active means hit-call score of the fitted dose curve at least 0.9, where 1 is the maximum). Summed up: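 Insect-cell recombinant enzyme + fluorogenic substrate, cell-free; 1 h incubation; fluorescence intensity readout. Acetonitrile = neg. ctrl/baseline. Single-point 10 uM, duplicate; follow-up concentration series.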

Test [16] addresses human CYP2C9, CYP2C9 (gene 1559) (UniProt P11712). Briefly: NVS_ADME_hCYP2C9: NovaScreen (NVS) CYP450-related Enzyme Activity (ADME) Assay for human CYP2C9 (AID 2283108; active means hit-call score of the fitted dose curve at least 0.9, where 1 is the maximum). Summed up: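 Fluorescence readout of CYP2C9 activity (SF9-expressed human enzyme) at 0.75 h. The primary screen used 10 uM in duplicate, with concentration-response follow-up for actives; acetonitrile was the negative control.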

Test [17] can be described thus: BSK_SAg_SRB: Viability Assessment in the BioMAP Diversity Plus: SAg Assay (AID 2283096).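 Further: cells read one day after compound addition; hits may be either gain or loss of signal compared with DMSO.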 The settings on record: primary human HUVEC with PBMC. Put shortly:
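SRB absorbance at 560 nm served as the viability read-out. Cells (HUVEC plus peripheral blood mononuclear cells) were TCA-fixed and stained 24 h post-dosing; activity fitted in both directions against DMSO controls.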

Chain of human CYP19A1, CYP19A1 (gene 1588) (P11511 whole entry, looked up): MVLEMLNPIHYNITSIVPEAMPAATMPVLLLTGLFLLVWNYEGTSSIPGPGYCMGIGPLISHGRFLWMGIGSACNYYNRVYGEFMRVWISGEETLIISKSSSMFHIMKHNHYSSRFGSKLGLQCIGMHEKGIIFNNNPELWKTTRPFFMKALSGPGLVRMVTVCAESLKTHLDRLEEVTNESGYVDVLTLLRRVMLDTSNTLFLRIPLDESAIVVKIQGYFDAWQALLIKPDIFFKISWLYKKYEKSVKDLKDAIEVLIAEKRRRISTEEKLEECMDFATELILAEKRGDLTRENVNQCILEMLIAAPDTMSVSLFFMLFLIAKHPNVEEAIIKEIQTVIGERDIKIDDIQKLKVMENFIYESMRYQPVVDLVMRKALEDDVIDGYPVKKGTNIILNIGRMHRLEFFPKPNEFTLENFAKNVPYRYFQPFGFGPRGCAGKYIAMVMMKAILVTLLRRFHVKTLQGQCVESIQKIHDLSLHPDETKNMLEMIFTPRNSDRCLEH
Chain of E-selectin (Homo sapiens) (P16581 whole entry, looked up): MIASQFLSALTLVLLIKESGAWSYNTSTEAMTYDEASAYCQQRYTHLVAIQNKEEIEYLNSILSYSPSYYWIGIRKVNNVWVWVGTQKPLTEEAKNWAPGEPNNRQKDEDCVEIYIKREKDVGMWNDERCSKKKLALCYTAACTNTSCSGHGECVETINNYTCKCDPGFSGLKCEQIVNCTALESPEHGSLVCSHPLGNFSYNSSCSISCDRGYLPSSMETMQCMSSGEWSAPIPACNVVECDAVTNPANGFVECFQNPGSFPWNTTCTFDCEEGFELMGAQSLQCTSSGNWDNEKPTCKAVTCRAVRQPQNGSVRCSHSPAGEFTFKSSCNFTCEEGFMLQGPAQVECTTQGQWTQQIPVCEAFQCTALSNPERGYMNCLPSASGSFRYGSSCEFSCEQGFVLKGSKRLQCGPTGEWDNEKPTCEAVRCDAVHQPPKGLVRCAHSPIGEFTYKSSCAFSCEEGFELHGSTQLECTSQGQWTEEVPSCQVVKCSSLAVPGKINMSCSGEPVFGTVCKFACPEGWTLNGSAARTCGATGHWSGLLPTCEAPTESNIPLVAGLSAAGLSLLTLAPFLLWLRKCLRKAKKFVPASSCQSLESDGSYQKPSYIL
Chain of human CYP2D6, CYP2D6 (gene 1565) (P10635 whole entry, looked up): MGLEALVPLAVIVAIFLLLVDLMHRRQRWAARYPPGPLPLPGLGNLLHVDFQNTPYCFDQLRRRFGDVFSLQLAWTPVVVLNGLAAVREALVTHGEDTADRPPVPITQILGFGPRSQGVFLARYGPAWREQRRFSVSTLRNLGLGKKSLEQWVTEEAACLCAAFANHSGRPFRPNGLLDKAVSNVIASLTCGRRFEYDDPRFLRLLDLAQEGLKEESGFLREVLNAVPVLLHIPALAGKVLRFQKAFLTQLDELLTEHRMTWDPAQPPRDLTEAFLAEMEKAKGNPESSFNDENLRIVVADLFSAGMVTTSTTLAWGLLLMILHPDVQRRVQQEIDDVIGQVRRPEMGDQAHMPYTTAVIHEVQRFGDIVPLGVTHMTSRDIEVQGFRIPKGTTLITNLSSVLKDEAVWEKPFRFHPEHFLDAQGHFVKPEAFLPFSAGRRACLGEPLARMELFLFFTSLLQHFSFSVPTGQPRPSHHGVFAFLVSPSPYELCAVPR
Chain of human CYP2C9, CYP2C9 (gene 1559) (P11712 whole entry, looked up): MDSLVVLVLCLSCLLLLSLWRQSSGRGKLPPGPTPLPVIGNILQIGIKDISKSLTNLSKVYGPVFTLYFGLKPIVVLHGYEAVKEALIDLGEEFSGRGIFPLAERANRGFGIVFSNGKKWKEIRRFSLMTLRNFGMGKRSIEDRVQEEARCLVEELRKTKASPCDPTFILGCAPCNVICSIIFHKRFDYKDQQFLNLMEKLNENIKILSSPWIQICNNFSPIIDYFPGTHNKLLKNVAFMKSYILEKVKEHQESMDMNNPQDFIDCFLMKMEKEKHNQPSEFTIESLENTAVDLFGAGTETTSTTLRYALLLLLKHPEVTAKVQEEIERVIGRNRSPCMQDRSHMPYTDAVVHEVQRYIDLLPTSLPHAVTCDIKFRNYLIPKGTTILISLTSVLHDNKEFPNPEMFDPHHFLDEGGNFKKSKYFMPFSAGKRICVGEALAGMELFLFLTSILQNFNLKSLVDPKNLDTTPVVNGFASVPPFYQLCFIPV
Chain of rat CYP2A2, Cyp2a2 (gene 24895) (P15149 whole entry, looked up): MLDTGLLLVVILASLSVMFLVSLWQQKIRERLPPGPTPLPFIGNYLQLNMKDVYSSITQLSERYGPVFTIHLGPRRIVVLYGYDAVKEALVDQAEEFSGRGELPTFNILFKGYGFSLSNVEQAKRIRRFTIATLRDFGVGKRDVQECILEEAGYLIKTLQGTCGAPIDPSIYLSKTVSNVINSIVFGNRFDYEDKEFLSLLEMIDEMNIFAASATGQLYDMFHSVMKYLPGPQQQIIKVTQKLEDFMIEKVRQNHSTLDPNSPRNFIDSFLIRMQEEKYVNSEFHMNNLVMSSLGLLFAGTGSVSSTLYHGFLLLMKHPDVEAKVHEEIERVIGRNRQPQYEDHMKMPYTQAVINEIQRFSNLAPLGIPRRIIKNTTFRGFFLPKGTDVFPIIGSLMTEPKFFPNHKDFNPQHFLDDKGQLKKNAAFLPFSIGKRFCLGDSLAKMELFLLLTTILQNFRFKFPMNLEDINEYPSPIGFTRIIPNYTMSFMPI
Chain of human CYP1A2, CYP1A2 (gene 1544) (P05177 whole entry, looked up): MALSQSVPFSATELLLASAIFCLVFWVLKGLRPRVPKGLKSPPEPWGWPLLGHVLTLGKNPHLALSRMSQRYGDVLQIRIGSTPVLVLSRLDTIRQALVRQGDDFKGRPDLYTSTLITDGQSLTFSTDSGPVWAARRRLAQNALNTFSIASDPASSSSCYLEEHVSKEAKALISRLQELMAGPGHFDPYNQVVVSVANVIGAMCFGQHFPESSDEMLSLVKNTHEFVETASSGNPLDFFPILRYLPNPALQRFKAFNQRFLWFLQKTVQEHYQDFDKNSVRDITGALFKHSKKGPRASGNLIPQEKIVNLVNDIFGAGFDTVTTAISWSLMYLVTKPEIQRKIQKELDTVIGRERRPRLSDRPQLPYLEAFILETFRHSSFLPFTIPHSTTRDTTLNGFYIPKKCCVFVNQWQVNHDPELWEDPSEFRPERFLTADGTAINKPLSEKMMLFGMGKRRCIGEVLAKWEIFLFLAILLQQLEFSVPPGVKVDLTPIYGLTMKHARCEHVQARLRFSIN

Broadly, the AC50 is the midpoint of the concentration-response curve, whichever way the signal moves. In the case of `CC/C(=C(\c1ccccc1)c1ccc(OCCN(C)C)cc1)c1ccccc1`, the AC50 in [1] was 10.4 µM (active) and 10.1 µM (active); in [2], 11.6 µM (active) and 12.5 µM (active); in test [3], 14.1 µM (active) and 11.3 µM (active); in [4] it was 6.22 µM (active) and 6.86 µM (active); in test [5], 18.3 µM (active) and 7.16 µM (active); in test [6], 4.55 µM (active) and 5.13 µM (active). Also, the compound was classed as inactive in test [7], in [8] and in test [9].

With `CCC(=O)OCC=Cc1ccccc1`, the result in [1], in test [2], in test [3], in [4], in test [5] and in test [6] was inactive.

With `C=C(C)C(N)=O`, the result in test [1], in test [2], in [3], in test [4], in [5] and in [6] was inactive. Further, the compound was classed as inactive in [10].

`CC(=O)OC(C)(C)C`: in test [7], the call was inactive.

For `CCCCC/C=C\C=C\C(=O)OCC`, in test [7], the AC50 was 15600 nM (active).

In the case of `C[C@]12CC[C@@H]3c4ccc(O)cc4CC[C@H]3[C@@H]1CC[C@@H]2O`, the result in [2], in [4], in test [5], in test [7] and in test [12] was inactive. Further, the AC50 was 20 µM (active) in test [3]; 13500 nM (active) in test [6]; 813 nM (active) and 2.14 µM (active) in test [11]; 6220 nM (active) in test [13]; 492 nM (active) and 892 nM (active) and 748 nM (active) in test [14].

Take `C=CC(=O)OCC(CO)(COC(=O)C=C)COC(=O)C=C`: the AC50 is 686 nM (active) in [1]; 333 nM (active) in [2]; 0.601 µM (active) in test [3]; 47.6 nM (active) in test [4]; 219 nM (active) in test [5]; 30.5 nM (active) in test [6]. The AC50 in test [11] is 1.76 µM (active).

Regarding `O=[N+]([O-])c1cc(N(CCO)CCO)ccc1NCCO`, the AC50 in test [15] is 3870 nM (active); in [16] it was 2420 nM (active).

In the case of `CC1(C)[C@H](C=C(Cl)Cl)[C@H]1C(=O)OCc1cccc(Oc2ccccc2)c1`, the outcome in test [1], in test [2], in test [3], in test [4], in test [5] and in [6] was inactive. Moreover, in test [17], the result was inactive.

As for `CC(=O)OC(C)(C)C1CC=C(C)CC1` (configuration not stated), the result in test [1], in [2], in [3], in test [4], in test [5] and in test [6] was inactive. Moreover, in test [17], the result was inactive. The AC50 in test [11] was 3.56 µM (active).

Consider `CC(C)CCCC(C)(C)O`, for which the outcome in test [1], in test [2], in test [3], in test [4], in [5] and in test [6] was inactive.

Turning to `O=S1(=O)CC(Cl)(Cl)C(Cl)(Cl)C1`, the AC50 was 807 nM (active) in test [1]; 224 nM (active) in test [2]; 2.75 µM (active) in test [3]; 515 nM (active) in test [4]; 337 nM (active) in test [5]; 79.7 nM (active) in [6]. The AC50 in [15] was 4550 nM (active); in [9], 431 nM (active).
